Compound activity deposited in PubChem by National Center for Advancing Translational Sciences (NCATS).
Hits are enriched below; roughly 12% of the tested compounds scored in any of these assays.
CHX counter: Cycloheximide Counterscreen for Small Molecule Inhibitors of Shiga Toxin | AID 2314, 2010 | cell reporter, cycloheximide protein synthesis inhibition counterscreen | 300,000 tested, 12% active | max response, %; in the data active = max response mostly above about 13%, no sharp cut-off; inactive = mostly below about 14%; note: read at 38.3 µM for the half of the compounds with a filed dose
Marburg entry inh: qHTS for inhibitors of binding or entry into cells for Marburg Virus; AID 540276, 2011; Marburg virus pseudotyped entry inhibition, cell reporter; 300,000 tested, 1.8% active; Potency, µM (titrated, usually from 37.8 µM), hits mostly inhibitors; calls by dose curve; tested in HEK293 cells
Lassa entry inh: qHTS for Inhibitors of binding or entry into cells for Lassa Virus. Lassa virus pseudotype entry inhibition, cell reporter. Potency, µM (doses to about 37.9 µM), actives largely listed as inhibitors. 300,000 tested, 1.2% active; calls by dose curve; tested in HEK293 cells; note: nearly all actives have a fitted effect of over 50% in size
Shiga inhibitor: A qHTS for Small Molecule Inhibitors of Shiga Toxin. inhibition, % at 38.7 µM. Vero cells, Shiga toxin protein synthesis inhibition reporter. AID 2315, 2010. 290,000 tested, 9.2% active; in the data active = inhibition mostly above about 28%, no sharp cut-off; inactive = mostly below about 43%
Each line names hits and unclear results; the compound was inactive in the other large screens.

COc1ccc(-c2nnc(SC(C)C(=O)Nc3cccc(Cl)c3)o2)cc1 (stereo not drawn)	Marburg entry inh inconclusive, Lassa entry inh inconclusive, Shiga inhibitor 66.4
O=c1oc(-c2ccc(Br)cc2)nc2ccccc12	CHX counter 26.2 (no result: Shiga inhibitor)
CCN(CC(=O)Nc1ccc(NC(C)=O)cc1)C(=O)C1COc2ccccc2O1 (stereo not drawn)	Marburg entry inh inconclusive
C=C(C)CSc1nc2ccccc2[nH]1	CHX counter 29, Shiga inhibitor 59
CN1CCN(NC(=O)c2cc(-c3cccc(Cl)c3)nc3ccccc23)CC1	Marburg entry inh inconclusive, Lassa entry inh inconclusive
COc1ccc(OCc2cc(C(=O)NCCCc3ccccc3)no2)c(Cl)c1	none
COc1ccc(-c2cn3c(n2)sc2cc(C(=O)Nc4c(C)cccc4C)ccc23)cc1	none (no result: CHX counter, Marburg entry inh, Shiga inhibitor)
Cc1cccc(CNC(=O)c2cnc3c(-c4cccc(C)c4)c(C)nn3c2C)c1	none (no result: CHX counter, Marburg entry inh, Shiga inhibitor)
O/N=C/c1ccnc(SCc2ccccc2)n1	CHX counter 31, Marburg entry inh inconclusive, Lassa entry inh inconclusive, Shiga inhibitor 64
O=C(COc1ccccc1[N+](=O)[O-])N1CCCc2ccccc21	CHX counter 16.8
CC(NC(=O)c1cccs1)C(S)c1ccccc1 (stereo not drawn)	Marburg entry inh inconclusive
Cc1cccc(C)c1OCc1cc(C(=O)N2CCN(c3ccc(F)cc3)CC2)no1	CHX counter 52, Shiga inhibitor 109 (no result: Marburg entry inh, Lassa entry inh)
C/C(=N\Nc1ccccn1)c1ccc(C#N)cc1	CHX counter 24.7, Shiga inhibitor 43.5 (no result: Lassa entry inh)
O=S(=O)(NCc1cccnc1)c1ccc(Cl)c2ccccc12	Marburg entry inh inconclusive
C=CCn1c(C)cc(C(=O)CSc2nnc(NC(C)C)s2)c1C	Marburg entry inh inconclusive, Lassa entry inh inconclusive
CN1CCN(CCCN2c3ccccc3Sc3ccccc32)CC1	none (no result: Marburg entry inh, Lassa entry inh)
CCOC(=O)c1c(NC(=O)CCCOc2ccc(C)cc2)sc2c1CCC(C)C2 (stereo not drawn)	none (no result: CHX counter, Marburg entry inh, Shiga inhibitor)
CCOC(=O)Cc1csc(NC(=O)/C=C/c2ccc(OC)cc2)n1	CHX counter 37, Marburg entry inh inconclusive, Lassa entry inh inconclusive, Shiga inhibitor 115
Cc1ccc(NC(=O)CSc2nccn2Cc2ccco2)c(C)c1	CHX counter 51.8, Marburg entry inh inconclusive, Lassa entry inh inconclusive, Shiga inhibitor 60.7
Cc1nn(-c2ccccc2)nc1C(=O)Oc1cc(C(F)(F)F)nn1-c1ccccc1	none (no result: Marburg entry inh, Lassa entry inh)
C=CCNC(=S)N/N=C/c1ccc(-c2cc(Cl)ccc2Cl)o1	none
CNC(=O)c1ccccc1Nc1ccc(SC(F)F)cc1	CHX counter 23, Shiga inhibitor 24 (no result: Marburg entry inh, Lassa entry inh)
COc1ccc(C(C)=O)cc1CSc1ccccn1	none
O=C(O)CCCn1cc(NC(=O)c2sc3ccccc3c2Cl)cn1	none (no result: Marburg entry inh, Lassa entry inh)
CCN1CCN(c2cc(C)c3cc(NC(=S)N4CC(C)CC(C)C4)ccc3n2)CC1 (stereo not drawn)	Marburg entry inh inconclusive
COc1ccccc1N1CCN(C(=O)c2cc3c(s2)-c2ccccc2OC3)CC1	none (no result: Lassa entry inh)
COc1ccc(CCNC(=O)Cn2nnc(-c3cccs3)n2)cc1OC	none
COc1ccc(CCC(=O)OCc2csc(CC(=O)Nc3ccccc3C)n2)cc1	Marburg entry inh inconclusive, Lassa entry inh inconclusive
Cc1[nH][nH]c(=O)c1C=NCc1cccs1	none (no result: Marburg entry inh, Lassa entry inh)
CCN=C1NN=C(c2ccc(C)cc2)CS1	CHX counter 38, Marburg entry inh inconclusive, Lassa entry inh inconclusive, Shiga inhibitor 106
COc1ccc(OC)c(S(=O)(=O)N2CCC(C(=O)NCc3ccc4c(c3)OCO4)CC2)c1	Marburg entry inh inconclusive
CN1CCN(CCCOc2ccc(-c3ccccc3)cc2)CC1	CHX counter 27.4, Marburg entry inh inconclusive, Lassa entry inh inconclusive, Shiga inhibitor 74.6
COCCNC(=O)c1csc(Nc2cccc3ccccc23)n1	none (no result: Marburg entry inh, Lassa entry inh)
CC(C)c1ccc(NC(=O)COc2ccccc2)cc1	CHX counter 49, Shiga inhibitor 62
CC(=O)NC1=NN(C(C)=O)C(c2ccco2)S1 (stereo not drawn)	none
CCCCCC(=O)N/N=C/c1ccccc1[N+](=O)[O-]	CHX counter 19
CCCc1ccc(Oc2cc(N3CCOCC3)nc(-c3ccccc3)n2)cc1	none (no result: CHX counter, Shiga inhibitor)
CCCn1cnc2c(oc3ccccc32)c1=O	CHX counter 29, Shiga inhibitor 39
O=C(Nc1ccc2ncccc2c1)c1cc(Cl)ccc1Cl	CHX counter 44.8, Marburg entry inh inconclusive
COc1ccc(NC(=O)Nc2nnc(-c3ccco3)s2)cc1	CHX counter 34, Shiga inhibitor 59 (no result: Marburg entry inh, Lassa entry inh)
